HSP90 refold inh: blocks HSP90-mediated luciferase refolding in reticulocyte lysate | Rabbit reticulocyte lysate, luciferase refolding luminescence, 3 h | inhibition, % at 5.6 µM | hit rate 0.91% among 290,000 | AID 1789;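 active = inhibition above the screen-wide mean plus 3 SD, computed separately per campaign, cut at about 16% in these data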;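 note: inhibitors lower the luminescence because luciferase stays unfolded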
aSyn UTR inh: MLPCN primary screen, SNCA 5' untranslated region; alpha-synuclein 5'UTR reporter, inhibitor activity; AID 1813; inhibition, % (tested at 7.5 µM); hit rate 0.82% among 300,000; in the data active = inhibition above about 60%;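 note: H4 neuroglioblastoma cells stably carrying SNCA 5'UTR luciferase fusion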
TRAIL sens C8: sensitizes caspase-8 expressing cells to TRAIL; NB7+C8 cells + TRAIL, ATPlite viability luminescence; inhibition (viability loss, TRAIL sensitization), % at 10 µM; hit rate 1% among 360,000; AID 624354;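 active = compounds causing at least 50% loss of cell viability in the single-dose screen, relative to plate controls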
TWEAK Fn14 block: inhibitors of TWEAK-Fn14 interaction signaling; TWEAK-stimulated Fn14 reporter cells, luciferase luminescence, 8 h; inhibition, % at 10 µM; hit rate 2% among 360,000; in the data active = inhibition above about 50%
HIF-2a block: blocks HIF-2a reporter activity | 786-0 RCC cells HIF-2a reporter, luciferase luminescence, overnight | inhibition, % at 18.8 µM | hit rate 0.72% among 360,000;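 active = inhibition of the luminescence signal of 40% or more relative to plate controls, in a single-dose primary screen at 18.75 µM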
TROY NFkB inh: TROY signaling inhibition; hit rate 0.98% among 360,000; Q293 LMP1-TROYcd NF-kB luciferase reporter, 4 h; AID 1347056; inhibition, % at 10 µM;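 active = compounds whose plate-normalised and pattern-corrected inhibition of the luciferase reporter signal at the single screening dose is 50% or more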
A number is an active result; . = inactive; / = no result shown. This is a sample that favours compounds with a hit; in the whole collection about 3.9% have one here.

SMILES | HSP90 refold inh | aSyn UTR inh | TRAIL sens C8 | TWEAK Fn14 block | HIF-2a block | TROY NFkB inh
COCCN1C[C@@H](CO)O[C@@H](n2cnc3c(N(C)C)ncnc32)C1 | / | / | . | . | . | .
O=C(Nc1cc(Sc2nc3ccccc3s2)cc([N+](=O)[O-])c1)c1cccc(F)c1F | . | . | . | 57.9 | . | .
O=c1c2ccccc2nc(/C=C/c2cc(Br)ccc2O)n1CCCO | . | . | . | 69 | . | .
COc1ccc(CNC(=O)N2CCc3ccccc3C2)cc1Cl | 16 | . | . | . | . | .
COc1ccccc1C(CNC(=O)c1oc2ccccc2c1C)N1CCCC1 (configuration not stated) | / | / | . | . | . | .
CC1CCCCN1S(=O)(=O)c1ccc(C(=O)Nc2nnc(-c3ccncc3)o2)cc1 (configuration not stated) | . | . | . | . | . | .
Oc1ccc(Nc2nc3ccccc3nc2Nc2ccc(O)cc2)cc1 | . | 108.4 | . | 76.1 | 75.0 | .
CS(=O)(=O)c1ccc(NC(=O)c2cccc(-n3cnnn3)c2)cc1 | / | / | . | . | . | .
Nc1c(C(=O)NC2CC2)sc2nc3c(c(-c4ccco4)c12)CC/C3=C/c1ccco1 | . | / | . | 83 | . | .
Cc1sc2ncnc(N3CCC(C(=O)N(C)CC(=O)Nc4ccccc4Br)CC3)c2c1C | . | . | . | 51.2 | . | .
O=C(CSc1nnc(NC(=O)c2ccc3c(c2)OCO3)s1)NCc1ccco1 | . | / | 81.7 | 60.8 | . | .
Cc1nn(C)c(Cl)c1CN1CCC(CO)(CC2CCCCO2)CC1 (configuration not stated) | . | . | . | . | . | .
CC(C)(C)c1ccc(NC(=O)c2ccccc2)c([N+](=O)[O-])c1 | . | . | . | . | . | 58.0
COc1ccc(C(=O)N2CCN(c3ccc([N+](=O)[O-])c(NCCc4ccc(OC)c(OC)c4)c3)CC2)cc1 | . | . | . | 92 | . | 63
CCCCS(=O)(=O)/C=C\C1C2C=CC(C2)C1S(=O)(=O)CCCC (configuration not stated) | . | . | . | . | . | /
O=C(c1ccco1)N1CCN(c2nc(C(F)(F)F)nc3c2nnn3Cc2ccccc2)CC1 | . | . | . | 54.8 | . | 53.2
COc1ccc2cc(CCOC3CCCCO3)ncc2c1 (configuration not stated) | / | / | . | 60.3 | . | .
CC(C)(C)NC(=O)CN(C(=O)CCC(=O)Nc1nccs1)c1ccccc1F | / | / | . | . | . | .
O=C(c1cc(-c2ccco2)on1)N1CCOCC1 | . | . | . | . | . | .
Nc1cc2c(cc1Br)-c1c(C(=O)O)cccc1C2O (configuration not stated) | / | / | . | . | . | .
Cc1cc(N/N=C/c2ccc(O)cc2)nc(NS(=O)(=O)c2ccccc2)n1 | . | . | . | . | 54 | .
CCOc1ccc2nc(NC(=O)CN3CCC(n4nnc5cc(F)ccc54)CC3)sc2c1 | . | . | . | . | . | 57.5
O=C(N/N=C\c1cc([N+](=O)[O-])ccc1N1CCOCC1)c1ccccn1 | . | . | . | . | . | .
COc1cccc(-c2cc(C(=O)Nc3ccncc3)c3ccccc3n2)c1 | . | . | . | 88.9 | . | .
Cc1nc(Nc2ccncc2)c2oc3ccccc3c2n1 | . | . | . | . | . | .
SMILES | HSP90 refold inh | aSyn UTR inh | TRAIL sens C8 | TWEAK Fn14 block | HIF-2a block | TROY NFkB inh
CC(=O)NC(C)(c1ccccc1)c1nc(/C=C/c2ccccc2)cs1 (configuration not stated) | / | / | . | . | . | .
COc1ccc2cc3cc(C(=O)Nc4cc(OC)c(OC)c(OC)c4)oc3nc2c1 | . | . | . | 63 | . | .
Cc1ccc(S(=O)(=O)Nc2ccccc2C(=O)Nc2nc(-c3ccc(F)cc3)cs2)cc1 | . | . | 52.6 | 93.5 | . | 75.3
O=C(N/N=C/c1coc2ccc(Cl)cc2c1=O)c1ccncc1 | . | . | . | 54 | . | .
Cn1cc(Br)c(C(=O)Nc2sc3c(c2C#N)CCC3)n1 | . | . | . | . | . | .
O=C(NC(Cc1c[nH]c2ccccc12)C(=O)O)OCC1c2ccccc2-c2ccccc21 (configuration not stated) | / | / | . | . | . | .
CC(C)(C)c1ccc(SC2=C[C@@]3(O)CC[C@@H](O)[C@@](Sc4ccc(C(C)(C)C)cc4)(C2=O)[C@H]3O)cc1 | / | / | . | . | . | .
C=CC[C@]12CC=CC(=O)[C@@]1(O)O[C@H](c1ccc(OC)c(OC)c1)[C@H]2C | / | . | . | 66 | . | .
C=CC[n+]1c(-c2ccc(Cl)cc2Cl)csc1Nc1ccc(NC(C)=O)cc1 | . | 94 | . | . | 95 | .
CCn1c(C)cc(/C=C2\NC(=O)N(CC(=O)Nc3cccc(C)c3)C2=O)c1C | . | . | . | . | . | .
Cc1ccc(-c2nc(-c3cccnc3)no2)c(C)c1 | . | . | . | . | . | .
O=C(Nc1ccc2snnc2c1)N1CCOCC1 | . | . | . | . | . | .
CC(C)NC(=O)C1CCN(C(=O)N(C)C)CC1 | . | . | . | 51 | . | .
Cc1ccccc1S(=O)(=O)N(C)C[C@H]1OCc2cn(nn2)CCCC(=O)N([C@H](C)CO)C[C@@H]1C | / | / | . | . | . | .
COc1cccc(Nc2ncnc3ccccc23)c1 | . | . | . | . | . | .
O=C1C=C(Nc2ccccc2)C(=O)c2ccccc21 | . | . | . | . | . | .
O=C(N/N=C/c1cccnc1)c1ccccc1 | . | . | . | . | . | .
Cc1csc(NC(=O)c2ccc(OCC3CCCO3)cc2)n1 (configuration not stated) | . | . | 54 | 69 | . | .
O=C(CSC1=N/C(=C/c2ccc(Cl)c(Cl)c2)C(=O)N1c1ccccc1F)NC1CC1 | . | . | . | 61.1 | . | .
O=C(Nc1cc(C(F)(F)F)ccc1N1CCOCC1)c1ccccc1F | . | . | . | 61.5 | . | /
CCOc1ccc(N(C)S(=O)(=O)c2cc(-c3cc(C)no3)ccc2CC)cc1 | . | . | . | 72 | . | .
COc1cc(/C=C2\SC(=S)N(CCCCC(=O)O)C2=O)ccc1OS(=O)(=O)c1ccc(C)cc1 | / | . | . | . | . | .
O=C1c2ccccc2C(=O)N1CCCCN(C(=O)c1ccco1)c1ccc(Cl)cc1 | . | . | . | . | . | .
COc1cccc(C2Nc3ccccc3C(=O)N2Cc2ccccc2)c1 (configuration not stated) | / | 79 | . | . | . | .
O=C(Nc1cc(C(F)(F)F)ccc1N1CCOCC1)c1cccc(F)c1 | . | . | . | . | . | .
CC(C)n1c(CNC(=O)c2ccccc2F)nnc1SCC(=O)NC1CCCCC1 | / | / | . | . | . | .
CCc1ccc(OCC(=O)N/N=C/c2ccc(OS(=O)(=O)c3ccc(C)cc3)c(OC)c2)cc1 | . | . | . | . | . | .
CN(C)c1ccc(S(=O)(=O)N2CCCCC2)cc1NC(=O)CCNC(=O)c1ccccc1Cl | / | / | . | . | . | .

Screening data (PubChem)
